HSV replic up = enhancers of HSV replication in host cells, fold increase, host cell viability. HSV replication augmentation in cells. AID 1956, 2009. 0.005% of 220,000 active. maximum fold increase; in the data active = maximum fold increase above about 1.5; inconclusive = no clear call, values can overlap the other calls; tested in PC3 cells
EP2 antag = human EP2 receptor antagonists, primary screen, TR-FRET cAMP, C6 glioma cells. C6 glioma cells expressing human EP2; cells stimulated with saturating PGE2. 0.52% of 260,000 active. inhibition, % at 25 µM. AID 1422, 2008;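 active = percent inhibition above 40 after rounding to a whole number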;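 note: rat C6 glioma host cells with rolipram phosphodiesterase inhibitor present; the protocol text gives 20 µM as final concentration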
EP2 modulator = EP2 receptor modulators, cAMP readout, primary screen, cell-based, HTRF cAMP, PGE2 stimulation; EP2-expressing cells, cAMP HTRF FRET, PGE2 co-stimulation; induction, % at 25 µM; 0.83% of 260,000 active; AID 940, 2007;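 active = compounds whose cAMP rise, as percent of the full-agonist control response, exceeds 60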;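 note: rat C6 glioma line stably carrying human EP2 under a CMV promoter; the protocol text gives 20 µM as final concentration; 100% = response of wells given 1 µM PGE2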
NCF1 inh = p47phox/p22phox peptide binding inhibitors, primary screen, biochemical, uHTS, NADPH oxidase regulatory subunit | fluorescence polarization, 2 h | 0.53% of 220,000 active | Neutrophil cytosol factor 1 (Homo sapiens), P14598 | inhibition, % at 24.7 µM;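 active = inhibition above about 30%, limit read from the data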;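 note: 0% = p47phox with labelled peptide and 100% = labelled peptide alone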
Wee1 degr inh = Wee1 degradation inhibitors, primary screen, cell-based, HeLa, Wee1K328M-luciferase, luminescence | Wee1-like protein kinase (Homo sapiens), P30291 | HeLa Luc-Wee1K328M stability; 100% = proteasome inhibitor MG132 effect | reporter increase, % at 5 µM | 1.2% of 220,000 active | AID 1321, 2008;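 active = activation above the mean of all tested compounds plus 3 SD, set per screening run, cut at about 8.8% in these data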;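 note: cells exposed to compound for 20 h before luminescence read; 0% = DMSO alone and 100% = MG132 at 30 µM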
Target sequence (P30291 whole entry K328M): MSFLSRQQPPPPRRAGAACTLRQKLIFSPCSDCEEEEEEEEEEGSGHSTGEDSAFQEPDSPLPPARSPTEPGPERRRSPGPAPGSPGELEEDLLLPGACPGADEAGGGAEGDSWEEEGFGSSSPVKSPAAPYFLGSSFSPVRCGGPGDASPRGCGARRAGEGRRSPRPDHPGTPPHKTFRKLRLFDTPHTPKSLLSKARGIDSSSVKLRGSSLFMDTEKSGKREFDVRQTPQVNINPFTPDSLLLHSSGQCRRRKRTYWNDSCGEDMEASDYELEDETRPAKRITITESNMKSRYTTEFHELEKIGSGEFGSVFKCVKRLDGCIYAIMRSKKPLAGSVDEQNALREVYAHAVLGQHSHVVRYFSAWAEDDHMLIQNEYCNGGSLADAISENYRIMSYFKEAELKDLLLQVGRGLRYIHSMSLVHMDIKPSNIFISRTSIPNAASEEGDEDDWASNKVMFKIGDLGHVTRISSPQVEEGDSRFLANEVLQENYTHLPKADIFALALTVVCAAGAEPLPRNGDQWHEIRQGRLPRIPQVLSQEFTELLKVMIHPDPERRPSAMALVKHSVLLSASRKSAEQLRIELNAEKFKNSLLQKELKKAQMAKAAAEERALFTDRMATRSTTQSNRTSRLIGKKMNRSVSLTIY
Furin inhibitor = human furin inhibitors, primary screen, biochemical, fluorescence intensity | 0.061% of 220,000 active | purified furin, fluorogenic substrate cleavage | inhibition, % at 20 µM or 30 µM | AID 463115, 2010 | P09958; in the data active = inhibition above about 25%
* marks the source's active call; other numbers are inactive results; i = inactive; u = inconclusive; x = not tested or not shown; ! = a repeat was not active. Rows were chosen to be rich in hits. Some 2.8% of all compounds tested hit in one or more screens of this group.

SMILES | HSV replic up | EP2 antag | EP2 modulator | NCF1 inh | Wee1 degr inh | Furin inhibitor
Cc1csc(NC(=O)CSc2nnc(-c3ccncc3)n2C)n1 | i | 8.2 | -6.5 | 41.4* | -0.5 | -10.1
COc1ccccc1N1CCN(C(=O)CSc2nnc3c(C)cc4ccccc4n23)CC1 | x | 5.8 | 14.6 | x | x | x
c1ccc2oc(C3=NNC(=NC4CC4)SC3)cc2c1 | i | 5.5 | -23.6 | -20.8 | 15.0* | -11.3
O=C(Nc1ccccc1)N1CCCc2ccccc21 | i | 9.4 | 30.6 | 0.2 | -2.2 | -12.6
CCn1c(C)cc2cc(NC(=O)CC(C)n3nc(C)c(C)c3C)ccc21 (centres undefined) | x | 5.1 | -29.1 | x | x | x
N#CC(C#N)=c1ccc2c(c1)NC1(CCCCC1)N=2 | i | 25.6 | -23.3 | 132.5* | 2.4 | -6.0
CCCc1nc2ccccc2[nH]1 | i | 12.4 | 2.0 | -1.5 | -0.6 | -6.4
Cc1nc(NC(=O)c2ccc(Cl)cc2)sc1-c1csc(Nc2cccc(F)c2)n1 | i | 9.7 | -16.8 | 158.2* | 0.2 | -2.2
COc1ccc2c(c1)c1ccc3c(c1n2C)C(=O)C=CC3=O | i | 62.5* | -36.3 | 9.7 | 8.4 | -12.9
C[C@@H](Cn1nnc2ccccc21)NC(=O)c1cc(C(C)(C)C)nn1C | x | 7.6 | -7.4 | x | x | x
CCc1ccc(NC(=O)c2cc(C)on2)cc1 | i | -0.6 | 6.4 | 0.2 | 1.2 | -21.3
CCC(=O)Nc1sc2c(c1C(N)=O)CCCCC2 | x | 14.5 | -19.3 | x | x | x
CCN(CC)CCNc1ncnc2c1[nH]c1ccc(OC)cc12 | i | 6.3 | -28.3 | -11.0 | 1.7 | -14.1
O=C(Nc1ccccc1)Nc1ccc(Br)cc1F | i | 9.2 | -11.2 | -9.6 | 2.1 | -19.6
COC(=O)c1sccc1NC(=O)CC1C(=O)NCCN1C(=O)Nc1cc(Cl)ccc1OC (centres undefined) | i | 8.0 | -48.2 | -7.1 | 8.9* | -0.9
Cc1cc2cc(C(c3nnnn3C(C)(C)C)N3CCN(Cc4ccccc4)CC3)c(=O)[nH]c2cc1C (centres undefined) | x | 91.0* | 11.4 | x | x | x
CCc1ccc(C2C(C#N)=C(N)SC(N)=C2C#N)cc1 | i | 12.0 | 14.0 | -58.5 | 0.1 | 0.4
NC(=O)CNc1n[nH]c(=S)[nH]c1=O | i | 8.8 | 18.6 | -1.1 | -0.1 | -0.9
COCC(=O)N(Cc1ccccc1)c1ccccn1 | i | 9.7 | 16.7 | -4.3 | -2.2 | -12.5
CC1CCCN(c2nc3c(c(=O)[nH]2)CN(CC2=Cc4ccccc4OC2)CC3)C1 (centres undefined) | x | 3.1 | -19.1 | x | x | x
Cc1ccc2oc(/N=C(\N)NC(=O)C3CC3)nc2c1 | i | 8.3 | -6.8 | -1.3 | 9.3* | -19.3
COc1cc2c(C(=O)O)c(C)n(-c3ccccc3)c2c2ccccc12 | i | 11.1 | 43.6 | 5.6 | -1.1 | -13.3
Clc1ccc(CSC2=NCCN2)cc1Cl | x | 15.3 | 26.6 | x | x | x
O=C1c2ccccc2C(O)(O)[C@@]1(O)[C@]1(O)C(=O)c2ccccc2C1(O)O | x | 73.2* | -41.3 | x | x | x
COc1ccccc1C1(O)CCN(CCNC(=O)c2ccc(C)s2)CC1 | x | 8.7 | -14.5 | x | x | x
SMILES | HSV replic up | EP2 antag | EP2 modulator | NCF1 inh | Wee1 degr inh | Furin inhibitor
[N-]=[N+]=CC(=O)CC(c1ccccc1)N1C(=O)c2ccccc2C1=O (centres undefined) | x | x | 9.1 | 51.0* | 1.0 | -15.4
CNc1nc2c(C)cccn2c(=O)c1C=NCc1ccccc1 | x | x | 60.8* | -10.8 | 1.0 | -8.1
Cc1cc(CN(C)Cc2c(C(=O)N3CCCCCCC3)nc3ccc(Cl)cn23)n[nH]1 | i | 8.1 | -17.4 | -8.1 | 9.3* | -27.9
CCOc1cc(C2C(C(C)=O)=C(O)C(=O)N2CC(=O)OC)ccc1O (centres undefined) | x | 10.2 | 10.2 | x | x | x
CCOC(=O)C1(C)C=C(Nc2ccccc2)C(=O)N1c1ccccc1 (centres undefined) | i | 6.6 | 61.5* | 6.7 | -1.5 | -27.9
Cc1ccc(C2C(C#N)=C(N)Oc3n[nH]c(-c4cccs4)c32)s1 (centres undefined) | i | 43.5*! | 2.2 | -10.8 | 0.1 | -11.4
Nc1ccc(N2CCCC2)cc1 | x | 68.3* | -94.4 | x | x | x
Cc1ccc(S(=O)(=O)N2CCN(C(=O)Cc3ccccc3)CC2)cc1 | i | 1.3 | -23.1 | -7.5 | -1.4 | -15.1
Clc1ccc(N=c2ssnc2Cl)cc1 | i | 109.7* | -68.2 | 27.7 | 1.6 | -17.0
Cc1ccc(C)c2[nH]c(=O)c(C(c3nnnn3Cc3ccccc3)N3CCCCCC3)cc12 (centres undefined) | x | 15.2 | 74.8* | x | x | x
CCn1nnc(NC(=O)c2cccc(C)c2)n1 | x | 11.8 | -8.5 | x | x | x
COc1ccccc1N1CCN(C(=O)Cn2nc(C)n3c(cc4sccc43)c2=O)CC1 | x | x | 2.2 | x | x | x
O=C(O)c1ccn2c(C(=O)c3ccc(Cl)cc3)c(-c3ccccc3)cc2c1 | i | 6.5 | 76.7* | -18.3 | 3.4 | -5.5
Cc1ccc(N2CC(C(=O)Nc3nccs3)CC2=O)cc1Cl (centres undefined) | i | 3.0 | -14.4 | -12.0 | -1.5 | -17.0
CCOC(=O)Cn1c(=O)c(-c2ccccc2NC)nc2ccccc21 | i | 5.8 | 4.5 | 39.2* | -1.2 | -7.9
COC(=O)c1cc2ccsc2n1Cc1nc(-c2ccc(OC)cc2)oc1C | i | 10.0 | 14.3 | -30.3 | -2.5 | -9.0
Cc1cccc(Nc2nc(-c3cccs3)cs2)n1 | i | 13.1 | -6.1 | -11.8 | 18.3* | -6.0
Cc1ccc(NS(=O)(=O)c2cc(C(=O)N3CCCC3)ccc2C)cc1C | i | 6.0 | -3.4 | -11.8 | 2.4 | -8.3
CCCCc1ccc(-c2nc(-c3ccncc3)no2)cc1 | i | 6.9 | 50.9 | 61.5* | 0.1 | -17.8
CSc1nc2ccccc2n1Cc1c(Cl)cccc1Cl | i | 7.7 | 64.6* | -8.9 | -0.1 | -13.8
Cc1noc(C)c1C(=O)N1CCCc2ccccc21 | i | 12.6 | 26.1 | 53.0* | 1.2 | -23.6
Cc1cccc(C(=O)NC2CCN(CC(=O)Nc3cccc4ccccc34)CC2)c1 | x | 12.1 | -73.8 | x | x | x
COc1ccc(-c2nc(CC(=O)O)cs2)cc1OC | i | 10.6 | 0.5 | 2.0 | 22.7* | -21.8
Cc1ccc(-c2nnc(SCC(=O)Nc3ccc(S(=O)(=O)N(C)C)cc3)o2)cc1 | x | 9.0 | -21.0 | x | x | x

Source: PubChem BioAssay (several laboratories)
